ChEMBL document CHEMBL1157539, “Thousands of chemical starting points for antimalarial lead identification” (Nature, 2010)

Test system: Plasmodium falciparum
Experiment: GSK_TCMDC: Inhibition of Plasmodium falciparum 3D7 in whole red blood cells, using parasite LDH activity as an index of growth. Test compounds present at 2uM
Type: functional

In order of rising Inhibition:
1. COc1cc(Nc2ccnc3cc(-c4ccncc4)ccc23)cc(OC)c1OC.Cl  89%
2. Cc1cccc(N2C(N)=NC(N)=NC2(C)C)c1C.Cl  90%
3. CC1CN(Cc2cccc(-c3ccc(-c4nc5ccccc5[nH]4)cc3)c2)CC(C)O1.O=C(O)C(F)(F)F (centres undefined)  90%
4. Cc1sc(CNCCCNc2cc(=O)c3ccccc3[nH]2)c(I)c1C.Cl  94%
5. CO.Cc1nc(N)nc(N)c1OCc1cccc2c1ccc1ccccc12.Cl  95%
6. COc1cc2c(cc1C(F)(F)F)N(C(=O)Nc1cc(F)cc(-c3cncnc3)c1)CC2  97%
7. CN(c1ccc2c(c1)nc(NCc1ccc(F)cc1)n2C)c1ccnc(Nc2ccc(CS(C)(=O)=O)cc2)n1.Cl  97%
8. CS(=O)(=O)Nc1cccc(-c2cnc3[nH]cc(-c4ccc(CN)cc4)c3c2)c1  98%
9. NC(=O)c1sc(-n2cnc3ccccc32)cc1OCc1ccccc1[N+](=O)[O-]  99%
10. CCCCCCOc1ccc(C(=O)N[C@H]2CCN(CCCCCNC(=O)/C=C/c3ccc(Cl)c(Cl)c3)C2)cc1  99%
11. CCn1cc(C=C2Oc3c(ccc(O)c3CN3CCCCC3)C2=O)c2cc(OC)ccc21  99%
12. Cc1cccc2nc(-c3cccc(-c4ccc(NC(=O)Cc5ccc[n+]([O-])c5)cc4)c3)[nH]c12  99%
13. O=C(NCCCCN1CCC(c2ccc([N+](=O)[O-])cc2)CC1)c1ccc(NC(=O)c2ccc(Cl)cc2)cc1  100%
14. CCCCN1CCN(CCCCNc2c3ccccc3nc3ccccc23)CC1.Cl  100%
